This note sets out measurements from PubChem BioAssay (Tox21).

Structures are written as SMILES. Values joined by “and” are separate entries in the source; they are usually repeats but may differ in a detail not shown here. Identical values can stand only once. Records with an inconclusive call do not appear. More than one record can exist for a structure, and the calls need not agree. Active and inactive are the calls of the source. Unless noted, the call rests on the fitted dose curve.

Assay [1] in a line: Nuclear factor erythroid 2-related factor 2/antioxidant responsive element (Nrf2/ARE) small molecule agonists: qHTS cell viability counter screen in human keratinocytes (AID 1919968; active means well fitted curve in the direction sought with a large enough effect in the repeat runs; an effect the other way counts as inactive or inconclusive; further: nearly all actives have a fitted effect of over 55% in size; further: potency means the concentration at half of the fitted maximal effect). The method, boiled down:
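Stably transfected HaCaT (KeratinoSens), 1,500/well. Test agents in DMSO were applied for 23 h, 37 C/5% CO2. CellTiter-Fluor was incubated 1 h before the fluorescence read.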
A general note: In qHTS, concentration-response curves come from the screen itself.

The nature of assay [2]: Nuclear factor erythroid 2-related factor 2/antioxidant responsive element (Nrf2/ARE) small molecule agonists: luciferase reporter gene qHTS assay in human keratinocytes (AID 1919969). Further: nearly all actives have a fitted effect of over 35% in size. Further: potency means the concentration at half of the fitted maximal effect. A general note: In a reporter assay the amount or activity of a reporter protein is the signal.
The target of assay [3] is Gonadotropin-releasing hormone receptor (Homo sapiens) (UniProt P30968). The assay can be described thus: Human gonadotropin-releasing hormone receptor (GnRHR) small molecule agonists, calcium flux assay in GnRHR-HEK293 cells (AID 1920063). Further: nearly all actives have a fitted effect of over 35% in size. A digest of the protocol: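 Stable human GnRHR HEK293 line. 18 h plating, then calcium dye for 1 h at 37 C. Agonist-mode compound addition from DMSO stocks; fluorescence monitored 3 min.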
In general terms: A change in cytosolic calcium serves as a functional read-out for many receptors and channels.

The target in assay [4] is KiSS-1 receptor (Homo sapiens) (UniProt Q969F8). The experiment in a line: Human kisspeptin (KISS1R) small molecule agonists, calcium flux assay in KISS1R-HEK293 cells (AID 1920064; active means well fitted curve in the direction sought with a large enough effect in the repeat runs; an effect the other way counts as inactive or inconclusive). The method, boiled down:
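After overnight (18 h) culture at 37 C/5% CO2, human KISS1R-HEK293 cells received calcium dye for 1 h, then test compound; emission at 540 nm (excitation 480 nm) was tracked for 3 min.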

Assay [5] in a line: G protein-coupled receptor (GPCR) small molecule agonists, calcium flux assay: HEK293 wild type cell line counter screen (AID 1920065). A digest of the protocol:
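Following 18 h incubation at 37 C/5% CO2, plates got calcium dye for 1 h; compounds, ATP or DMSO were then pinned in and fluorescence followed kinetically (480/540 nm).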

Assay [6] can be described thus: p53 small molecule agonists, cell-based qHTS assay with human liver microsomes (AID 1963577). The method, boiled down: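 Compounds act here after metabolic activation: human liver microsomes and NADPH, both at 0.5 mg/mL final, were co-added to p53RE-bla cells. Incubation ran 16 h at 37 C, followed by LiveBLAzer detection.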
The nature of assay [7]: p53 small molecule agonists, cell-based qHTS assay with rat liver microsomes (AID 1963578). The method, boiled down:
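Read-out is beta-lactamase reporter fluorescence (LiveBLAzer, 2 h, room temperature, dark) in p53RE-bla cells treated 16 h at 37 C with compound, rat liver microsomes and NADPH, both 0.5 mg/mL final.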

Assay [8] can be described thus: p53 small molecule agonists, cell-based qHTS assay with human liver microsomes: qHTS cell viability counter screen (AID 1963579). Further: nearly all actives have a fitted effect of over 45% in size. Further: potency means the concentration at half of the fitted maximal effect. A digest of the protocol: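 Cells carrying the p53 response-element beta-lactamase reporter are treated for 16 h at 37 C with test compounds in the presence of human liver microsomes and NADPH (both 0.5 mg/mL final); ATP-based CellTiter-Glo luminescence then reports viability.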

Assay [9] can be described thus: p53 small molecule agonists, cell-based qHTS assay: qHTS cell viability counter screen (AID 1963581). Further: nearly all actives have a fitted effect of over 45% in size. Further: potency means the concentration at half of the fitted maximal effect. The method, boiled down: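 qHTS counter screen: 16 h compound exposure at 37 C of p53RE-bla HCT-116 cells (4,000 per well, seeded 5 h prior), cell viability by ATP luminescence.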
Assay [10] deals with 5-hydroxytryptamine receptor 2A (Homo sapiens) (UniProt P28223). The assay can be described thus: 5-hydroxytryptamine receptor 2A (HTR2A) small molecule antagonists, cell-based qHTS assay (AID 1963586). Further: nearly all actives have a fitted effect of over 45% in size. Further: potency means the concentration at half of the fitted maximal effect. The method, boiled down: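 CHO cells stably expressing human HTR2A were plated for 18 h at 37 C, then loaded with calcium dye for 1 h. Compounds were preincubated 5 min at room temperature before DOI (4 nM solution) was added. Kinetic fluorescence was read for 3 min.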

The target is the same in assay [11]. The experiment in a line: 5-hydroxytryptamine receptor 2A (HTR2A) small molecule agonists, cell-based qHTS assay (AID 1963587). Further: nearly all actives have a fitted effect of over 30% in size. A digest of the protocol: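 HTR2A-CHO cells, plated 18 h at 37 C/5% CO2, dye-loaded 1 h at 37 C; compounds in DMSO added by pin tool (agonist mode). Intracellular calcium flux read as kinetic fluorescence on FDSS over 2 min at 1 s intervals.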

For assay [12], the target named is Muscarinic acetylcholine receptor M1 (Homo sapiens) (UniProt P11229). The experiment in a line: Cholinergic receptor muscarinic 1 (CHRM1) small molecule antagonists, cell-based qHTS assay (AID 1963588). Further: nearly all actives have a fitted effect of over 40% in size. A digest of the protocol:
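Compounds were tested at 15 concentrations in three independent runs. Dye-loaded CHRM1-CHO cells were exposed 5 min at room temperature before stimulation by acetylcholine added at 50nM. Intracellular calcium was read kinetically on FDSS for 3 min.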

For assay [13] the target is unchanged. The experiment in a line: Cholinergic receptor muscarinic 1 (CHRM1) small molecule agonists, cell-based qHTS assay (AID 1963589). Further: nearly all actives have a fitted effect of over 35% in size. The method, boiled down: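 Kinetic fluorescence (1 s intervals) of calcium-sensitive dye in human M1 CHO cells after compound addition; cells pre-incubated 18 h at 37 C/5% CO2 and dye-loaded 1 h.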
Assay [14] can be described thus: cAMP Responsive Elements (CRE) small molecule agonists, cell-based qHTS assay (AID 1963590). The method, boiled down:
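Test agents in DMSO were incubated 3 h at 37 C/5% CO2 with CRE-bla HEK 293T cells seeded 18 h earlier; LiveBLAzer B/G FRET substrate was added and read after 2 h at room temperature.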

In assay [15] the target is Beta-2 adrenergic receptor (Homo sapiens) (UniProt P07550). The assay can be described thus: Adrenergic beta2 receptor (ADRB2) small molecule antagonists, cell-based qHTS assay (AID 1963592). Further: series mostly up to about 92 µM; nearly all actives have a fitted effect of over 50% in size. The method, boiled down:
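Assay format: CHO-ADRB2 cells, 18-20hr seeding at 37C/5% CO2, then compound plus 1nM isoproterenol agonist mix for 0.5hr RT. Homogeneous time-resolved fluorescence cAMP detection after 1hr, expressed as 665/615 nm ratio.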

In assay [16] the target is D(2) dopamine receptor (Homo sapiens) (UniProt P14416). The assay can be described thus: Dopamine D2 receptor (DRD2) small molecule agonists, cell-based qHTS assay (AID 1963594). Further: nearly all actives have a fitted effect of over 35% in size. A digest of the protocol:
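HEK293 cells stably expressing DRD2 were cultured 24 h at 37 C, then given Ro20-1724 (0.1 mM final) and compounds for 10 min at room temperature. NKH477 (200nM) was then added for 30 min. cAMP was read by HTRF.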

Assay [17] shares this target. The experiment in a line: Dopamine D2 receptor (DRD2) small molecule antagonists, cell-based qHTS assay (AID 1963595; active means well fitted inhibition curve with a large enough effect in the signal ratio in the repeat runs, with a control signal flat; the % refers to the signal ratio). A digest of the protocol:
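HTRF cAMP read-out at 665 and 620 nm emission (340 nm excitation). Antagonist mode: compounds were tested against 12 nM quinpirole in DRD2-HEK293 cells, with 200 nM NKH477 raising cAMP and 0.1 mM Ro20-1724 blocking its breakdown.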

Assay [18] can be described thus: p53 small molecule agonists, cell-based qHTS assay with rat liver microsomes: qHTS cell viability counter screen (AID 1963580). Further: nearly all actives have a fitted effect of over 45% in size. The method, boiled down: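 Luminescent ATP readout (CellTiter-Glo, 30 min at room temperature) reports viability of p53RE-bla HCT-116 cells after 16 h at 37 C with test compounds under metabolic activation by rat liver microsomes and NADPH at 0.5 mg/mL final each.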

The nature of assay [19]: p53 small molecule agonists, cell-based qHTS assay (AID 1963582; active means well fitted activation curve with a large enough effect in the signal ratio in the repeat runs, not every such curve was filed as active; the % refers to the signal ratio). The method, boiled down: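 Measured: fluorescence from cleaved LiveBLAzer substrate. System: p53RE-bla cells, 16 h compound treatment at 37 C, 2 h substrate step at room temperature.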
The nature of assay [20]: cAMP Responsive Elements (CRE) small molecule antagonists, cell-based qHTS assay (AID 1963591; active means well fitted inhibition curve with a large enough effect in the signal ratio in the repeat runs, not every such curve was filed as active; the % refers to the signal ratio). The method, boiled down: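 Reporter line CRE-bla HEK 293T in dialyzed-FBS DMEM; cells preincubated 18 h, treated 3 h with compound plus NKH477 (0.25 uM final); LiveBLAzer FRET, 2 h RT.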

Chain of D(2) dopamine receptor (Homo sapiens) (P14416 whole entry, looked up): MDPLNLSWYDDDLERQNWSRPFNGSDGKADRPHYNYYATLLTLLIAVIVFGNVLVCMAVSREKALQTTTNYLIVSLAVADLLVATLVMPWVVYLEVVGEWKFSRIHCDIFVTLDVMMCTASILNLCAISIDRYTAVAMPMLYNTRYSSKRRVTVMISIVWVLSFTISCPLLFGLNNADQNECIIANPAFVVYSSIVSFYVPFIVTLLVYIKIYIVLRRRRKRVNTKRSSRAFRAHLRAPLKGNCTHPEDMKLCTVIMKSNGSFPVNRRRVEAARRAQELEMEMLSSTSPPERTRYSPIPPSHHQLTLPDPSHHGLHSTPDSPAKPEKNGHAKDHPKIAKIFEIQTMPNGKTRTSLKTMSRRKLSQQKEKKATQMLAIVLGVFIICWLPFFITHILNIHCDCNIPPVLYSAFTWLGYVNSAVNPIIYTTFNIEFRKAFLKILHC
Chain of Beta-2 adrenergic receptor (Homo sapiens) (P07550 whole entry, looked up): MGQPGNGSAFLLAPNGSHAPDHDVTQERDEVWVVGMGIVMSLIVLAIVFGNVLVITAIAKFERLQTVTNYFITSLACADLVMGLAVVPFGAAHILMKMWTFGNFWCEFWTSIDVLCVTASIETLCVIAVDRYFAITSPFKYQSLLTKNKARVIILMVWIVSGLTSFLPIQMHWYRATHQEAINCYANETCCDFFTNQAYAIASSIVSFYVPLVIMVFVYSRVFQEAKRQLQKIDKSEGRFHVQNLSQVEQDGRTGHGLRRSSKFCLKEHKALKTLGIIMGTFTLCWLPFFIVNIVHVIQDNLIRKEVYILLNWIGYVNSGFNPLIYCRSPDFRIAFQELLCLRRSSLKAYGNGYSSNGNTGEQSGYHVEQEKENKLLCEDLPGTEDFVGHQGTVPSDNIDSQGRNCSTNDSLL
Chain of Muscarinic acetylcholine receptor M1 (Homo sapiens) (P11229 whole entry, looked up): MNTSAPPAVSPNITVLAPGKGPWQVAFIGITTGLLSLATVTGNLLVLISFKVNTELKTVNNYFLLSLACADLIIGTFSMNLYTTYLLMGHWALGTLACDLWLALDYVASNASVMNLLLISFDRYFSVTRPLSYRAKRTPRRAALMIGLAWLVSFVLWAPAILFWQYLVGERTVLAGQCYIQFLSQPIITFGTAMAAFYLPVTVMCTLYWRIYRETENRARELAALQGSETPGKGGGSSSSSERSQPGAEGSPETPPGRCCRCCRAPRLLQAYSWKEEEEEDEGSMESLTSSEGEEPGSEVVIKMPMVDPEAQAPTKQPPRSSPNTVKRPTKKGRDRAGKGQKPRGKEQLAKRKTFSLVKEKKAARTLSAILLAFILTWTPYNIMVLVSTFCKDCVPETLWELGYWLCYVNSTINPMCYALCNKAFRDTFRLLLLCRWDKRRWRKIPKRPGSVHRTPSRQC
Chain of Gonadotropin-releasing hormone receptor (Homo sapiens) (P30968 whole entry, looked up): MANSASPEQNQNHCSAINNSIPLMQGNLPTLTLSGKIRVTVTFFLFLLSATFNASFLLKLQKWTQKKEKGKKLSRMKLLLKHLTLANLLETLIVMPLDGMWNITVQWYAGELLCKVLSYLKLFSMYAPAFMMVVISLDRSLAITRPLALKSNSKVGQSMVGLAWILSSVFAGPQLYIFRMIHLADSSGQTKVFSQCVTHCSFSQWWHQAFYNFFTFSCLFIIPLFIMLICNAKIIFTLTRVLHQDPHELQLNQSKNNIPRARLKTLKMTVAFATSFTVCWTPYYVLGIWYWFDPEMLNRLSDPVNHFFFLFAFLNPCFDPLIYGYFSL
Chain of KiSS-1 receptor (Homo sapiens) (Q969F8 whole entry, looked up): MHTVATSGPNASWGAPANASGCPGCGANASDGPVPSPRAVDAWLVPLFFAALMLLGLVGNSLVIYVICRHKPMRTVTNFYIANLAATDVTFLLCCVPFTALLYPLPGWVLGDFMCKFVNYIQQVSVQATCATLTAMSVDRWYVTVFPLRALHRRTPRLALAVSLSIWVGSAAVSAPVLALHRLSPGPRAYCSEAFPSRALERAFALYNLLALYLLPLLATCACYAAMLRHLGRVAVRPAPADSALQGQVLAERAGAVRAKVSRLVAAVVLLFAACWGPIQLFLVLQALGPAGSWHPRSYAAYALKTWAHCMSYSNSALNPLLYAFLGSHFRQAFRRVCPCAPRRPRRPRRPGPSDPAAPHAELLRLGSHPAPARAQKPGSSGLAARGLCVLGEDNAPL
Chain of 5-hydroxytryptamine receptor 2A (Homo sapiens) (P28223 whole entry, looked up): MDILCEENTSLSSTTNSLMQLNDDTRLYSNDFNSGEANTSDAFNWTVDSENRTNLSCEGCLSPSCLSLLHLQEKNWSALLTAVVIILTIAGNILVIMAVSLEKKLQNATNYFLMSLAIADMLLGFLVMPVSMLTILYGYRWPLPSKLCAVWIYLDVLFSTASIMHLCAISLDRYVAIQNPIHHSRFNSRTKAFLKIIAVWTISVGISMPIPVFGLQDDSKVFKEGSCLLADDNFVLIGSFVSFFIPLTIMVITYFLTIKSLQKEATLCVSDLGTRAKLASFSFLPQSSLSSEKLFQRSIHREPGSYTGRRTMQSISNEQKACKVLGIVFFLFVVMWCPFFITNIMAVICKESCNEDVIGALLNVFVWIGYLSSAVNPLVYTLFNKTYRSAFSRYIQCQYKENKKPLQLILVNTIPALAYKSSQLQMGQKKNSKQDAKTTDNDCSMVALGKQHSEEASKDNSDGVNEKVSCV

`c1cnc2c(c1)ccc1cccnc12`: the Potency in assay [1] was 3.89 µM (active) and 6.11 µM (active) and 7.7 µM (active); in assay [2], 9.69 µM (active); in [8], 36.7 µM (active). Further, the Potency result in assay [3], in assay [4], in [5], in assay [6], in assay [7] and in assay [9] was “inactive” each time. For the same compound, the Potency entry in assay [10], in assay [11], in assay [12], in assay [13], in assay [14] and in assay [15] was “inactive” throughout. The Potency entry in assay [16] and in assay [17] was “inactive” each time.

`CCOC(=O)C(C)(C)Oc1ccc(Cl)cc1`: the Potency result in assay [1], in assay [2], in [3], in [4], in [5] and in assay [6] was “inactive” throughout. Besides, the Potency result in assay [7], in [18], in [9], in assay [19], in assay [14] and in assay [15] was “inactive” in each case. Further, the Potency result in assay [16] and in assay [17] was “inactive” each time.

Take `CCOCCO`: the Potency entry in [1], in assay [2], in assay [3], in [4], in assay [5] and in [6] was “inactive” each time. Also, the Potency entry in assay [7], in assay [18], in assay [9], in assay [19], in [10] and in assay [11] was “inactive” in each case. Also, the Potency entry in [12], in assay [13], in [14], in [15], in assay [16] and in assay [17] was “inactive” each time.

On to `Nc1cc(Cl)c(-c2cc(Cl)c(N)cc2Cl)cc1Cl`, for which the Potency in [1] was 27.3 µM (active) and 48.6 µM (active); in [2] it was 3.06 µM (active) and inactive; in assay [8], 51.3 µM (active); in assay [9] it was 32.4 µM (active); in assay [10] it was 5.29 µM (active). For the same compound, the Potency result in assay [3], in assay [4], in [5], in assay [6], in [7] and in [11] was “inactive” each time. In addition, the Potency result in assay [12], in assay [13], in assay [15], in [16] and in assay [17] was “inactive” in each case.

For the compound `COCCOCCOCCO`, the Potency result in assay [1], in assay [2], in assay [3], in assay [4], in [5] and in assay [6] was “inactive” each time. Also, the Potency result in [7], in assay [8], in assay [9], in assay [10], in assay [11] and in [12] was “inactive” in each case. Further, the Potency entry in [13], in [14], in assay [20], in [15], in assay [16] and in assay [17] was “inactive” each time.

Turning to `COC(=O)c1cccnc1`, the Potency result in [1], in assay [2], in assay [3], in assay [4], in [5] and in [6] was “inactive” throughout. In addition, the Potency entry in assay [7], in [18], in assay [9], in assay [19], in assay [10] and in [11] was “inactive” each time. For the same compound, the Potency entry in [12], in [13], in assay [14], in [20], in [15] and in assay [17] was “inactive” in each case.

Consider `OCc1cccc(Oc2ccccc2)c1`, for which the Potency result in [1], in [2], in [3], in assay [4], in assay [5] and in assay [6] was “inactive” in each case. Also, the Potency result in assay [7], in [18], in [9], in assay [19], in assay [10] and in assay [11] was “inactive” each time. The Potency result in [12], in [13], in assay [14], in assay [20], in assay [15] and in assay [16] was “inactive” throughout. Also, in [17], the Potency entry is “inactive”.
